From ChEMBL document CHEMBL1961873, “Compounds: GSK PKIS; Assays: Nanosyn kinase panel” (2012)

How the values were obtained:
[1] = target: T1, Serine/threonine-protein kinase D2 (Homo sapiens) (UniProt Q9BZL6); settings: at 1 µM;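 further: mean value of PRKD2 inhibition, from the GSK PKIS screening panel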
T1 sequence (whole entry): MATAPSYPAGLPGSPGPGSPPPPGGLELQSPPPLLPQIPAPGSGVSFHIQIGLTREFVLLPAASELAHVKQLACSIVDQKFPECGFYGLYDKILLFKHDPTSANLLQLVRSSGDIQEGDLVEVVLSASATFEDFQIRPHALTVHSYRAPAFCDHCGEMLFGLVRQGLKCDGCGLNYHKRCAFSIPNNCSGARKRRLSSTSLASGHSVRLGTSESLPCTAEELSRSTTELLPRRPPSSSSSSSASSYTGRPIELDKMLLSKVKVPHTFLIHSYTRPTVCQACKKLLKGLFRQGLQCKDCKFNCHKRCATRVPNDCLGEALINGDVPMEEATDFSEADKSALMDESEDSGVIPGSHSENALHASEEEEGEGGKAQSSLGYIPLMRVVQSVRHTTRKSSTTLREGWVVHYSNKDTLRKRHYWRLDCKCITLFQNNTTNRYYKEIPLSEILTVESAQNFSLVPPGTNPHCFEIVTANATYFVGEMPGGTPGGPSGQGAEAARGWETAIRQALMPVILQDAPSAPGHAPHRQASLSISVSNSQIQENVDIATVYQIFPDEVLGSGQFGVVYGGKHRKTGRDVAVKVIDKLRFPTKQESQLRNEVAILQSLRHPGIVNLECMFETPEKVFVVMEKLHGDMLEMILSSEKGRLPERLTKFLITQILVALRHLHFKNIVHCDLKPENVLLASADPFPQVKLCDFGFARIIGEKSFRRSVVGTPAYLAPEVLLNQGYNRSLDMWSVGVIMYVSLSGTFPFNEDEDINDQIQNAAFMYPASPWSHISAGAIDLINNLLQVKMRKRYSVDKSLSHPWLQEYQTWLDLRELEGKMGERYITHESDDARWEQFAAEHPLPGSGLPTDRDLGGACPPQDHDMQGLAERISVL

[2] = target: T2, Serine/threonine-protein kinase D3 (Homo sapiens) (UniProt O94806); settings: at 0.1 µM
T2 sequence (whole entry): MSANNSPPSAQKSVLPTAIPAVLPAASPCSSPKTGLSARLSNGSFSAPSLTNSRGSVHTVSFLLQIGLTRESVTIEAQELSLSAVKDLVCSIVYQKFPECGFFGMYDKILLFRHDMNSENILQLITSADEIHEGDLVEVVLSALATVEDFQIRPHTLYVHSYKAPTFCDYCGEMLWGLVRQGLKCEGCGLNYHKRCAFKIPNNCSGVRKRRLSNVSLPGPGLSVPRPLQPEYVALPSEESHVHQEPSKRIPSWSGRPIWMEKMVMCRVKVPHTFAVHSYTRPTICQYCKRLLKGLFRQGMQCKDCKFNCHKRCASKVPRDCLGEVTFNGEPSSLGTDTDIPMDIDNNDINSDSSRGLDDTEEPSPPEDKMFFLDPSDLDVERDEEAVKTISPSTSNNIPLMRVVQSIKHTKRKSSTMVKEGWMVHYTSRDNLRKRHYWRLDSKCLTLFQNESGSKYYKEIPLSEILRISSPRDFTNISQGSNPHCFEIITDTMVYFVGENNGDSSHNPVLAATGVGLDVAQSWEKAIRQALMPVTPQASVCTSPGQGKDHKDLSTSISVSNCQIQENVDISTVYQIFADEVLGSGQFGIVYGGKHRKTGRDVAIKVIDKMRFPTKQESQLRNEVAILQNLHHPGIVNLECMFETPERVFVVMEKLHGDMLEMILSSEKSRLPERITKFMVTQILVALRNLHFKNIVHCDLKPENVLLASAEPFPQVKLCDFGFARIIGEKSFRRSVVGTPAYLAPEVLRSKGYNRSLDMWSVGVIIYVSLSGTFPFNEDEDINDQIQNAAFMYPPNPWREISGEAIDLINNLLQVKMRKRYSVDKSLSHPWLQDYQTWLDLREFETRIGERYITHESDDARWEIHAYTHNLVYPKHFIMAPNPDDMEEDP

[3] = target: T2, Serine/threonine-protein kinase D3 (Homo sapiens); settings: at 1 µM
[4] = target: T3, cGMP-dependent protein kinase 1 (Homo sapiens) (UniProt Q13976); settings: at 0.1 µM
T3 sequence (whole entry): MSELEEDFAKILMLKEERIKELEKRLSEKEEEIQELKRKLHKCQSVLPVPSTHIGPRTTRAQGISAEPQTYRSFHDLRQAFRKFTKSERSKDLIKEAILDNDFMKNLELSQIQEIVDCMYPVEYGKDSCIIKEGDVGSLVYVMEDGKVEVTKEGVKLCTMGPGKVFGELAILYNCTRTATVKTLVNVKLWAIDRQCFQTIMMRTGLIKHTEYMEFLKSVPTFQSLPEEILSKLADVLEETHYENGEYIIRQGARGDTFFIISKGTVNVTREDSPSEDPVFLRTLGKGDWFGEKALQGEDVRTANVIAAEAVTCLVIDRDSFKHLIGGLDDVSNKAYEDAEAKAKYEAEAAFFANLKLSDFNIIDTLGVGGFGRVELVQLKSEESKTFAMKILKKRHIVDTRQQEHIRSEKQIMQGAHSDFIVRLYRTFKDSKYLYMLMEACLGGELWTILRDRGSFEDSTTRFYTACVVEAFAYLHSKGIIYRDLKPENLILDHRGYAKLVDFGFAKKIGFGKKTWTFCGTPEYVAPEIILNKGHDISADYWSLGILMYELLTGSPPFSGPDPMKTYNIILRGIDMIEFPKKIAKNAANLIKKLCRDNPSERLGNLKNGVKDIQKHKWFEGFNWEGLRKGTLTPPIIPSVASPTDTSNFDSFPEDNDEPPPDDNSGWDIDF

[5] = target: T3, cGMP-dependent protein kinase 1 (Homo sapiens); settings: at 1 µM
[6] = target: T4, cGMP-dependent protein kinase 2 (Homo sapiens) (UniProt Q13237); settings: at 0.1 µM
T4 sequence (whole entry): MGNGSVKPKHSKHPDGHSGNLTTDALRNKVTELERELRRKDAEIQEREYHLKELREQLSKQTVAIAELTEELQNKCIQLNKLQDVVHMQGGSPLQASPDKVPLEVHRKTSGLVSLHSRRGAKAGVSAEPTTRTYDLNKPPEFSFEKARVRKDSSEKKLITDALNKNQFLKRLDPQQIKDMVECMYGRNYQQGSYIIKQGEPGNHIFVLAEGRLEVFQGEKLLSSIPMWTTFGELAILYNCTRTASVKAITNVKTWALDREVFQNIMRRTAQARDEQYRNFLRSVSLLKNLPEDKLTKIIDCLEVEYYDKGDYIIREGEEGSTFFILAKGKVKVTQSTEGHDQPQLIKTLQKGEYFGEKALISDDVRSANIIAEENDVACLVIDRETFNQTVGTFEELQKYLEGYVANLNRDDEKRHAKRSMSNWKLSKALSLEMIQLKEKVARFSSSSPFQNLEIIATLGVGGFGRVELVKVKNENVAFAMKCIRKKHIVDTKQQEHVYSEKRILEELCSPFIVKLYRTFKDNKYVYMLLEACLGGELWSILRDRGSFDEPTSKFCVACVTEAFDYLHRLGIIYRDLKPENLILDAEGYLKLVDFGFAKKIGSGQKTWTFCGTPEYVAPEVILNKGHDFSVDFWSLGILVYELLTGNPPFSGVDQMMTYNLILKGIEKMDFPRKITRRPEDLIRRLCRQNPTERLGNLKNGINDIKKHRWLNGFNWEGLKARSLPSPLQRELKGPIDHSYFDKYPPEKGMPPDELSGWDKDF

[7] = target: T4, cGMP-dependent protein kinase 2 (Homo sapiens); settings: at 1 µM
[8] = target: T5, cAMP-dependent protein kinase catalytic subunit PRKX (Homo sapiens) (UniProt P51817); settings: at 0.1 µM
T5 sequence (whole entry): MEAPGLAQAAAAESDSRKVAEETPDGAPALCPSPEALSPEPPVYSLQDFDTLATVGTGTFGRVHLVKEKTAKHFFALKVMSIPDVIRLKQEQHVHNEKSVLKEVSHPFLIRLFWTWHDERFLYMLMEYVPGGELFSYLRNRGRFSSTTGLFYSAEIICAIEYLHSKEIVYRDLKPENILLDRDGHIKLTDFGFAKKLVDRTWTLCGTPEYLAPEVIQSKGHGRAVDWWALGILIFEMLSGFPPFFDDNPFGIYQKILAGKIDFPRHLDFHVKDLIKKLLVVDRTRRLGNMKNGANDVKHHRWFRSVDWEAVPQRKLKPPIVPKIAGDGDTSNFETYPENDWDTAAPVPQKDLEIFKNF

[9] = target: T5, cAMP-dependent protein kinase catalytic subunit PRKX (Homo sapiens); settings: at 1 µM
[10] = target: Rho-associated protein kinase 1 (Homo sapiens) (UniProt Q13464); settings: at 0.1 µM;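 further: values are mean percent inhibition of ROCK1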
Rho-associated protein kinase 1 (Homo sapiens), sequence (Q13464 2-1354 limits assumed): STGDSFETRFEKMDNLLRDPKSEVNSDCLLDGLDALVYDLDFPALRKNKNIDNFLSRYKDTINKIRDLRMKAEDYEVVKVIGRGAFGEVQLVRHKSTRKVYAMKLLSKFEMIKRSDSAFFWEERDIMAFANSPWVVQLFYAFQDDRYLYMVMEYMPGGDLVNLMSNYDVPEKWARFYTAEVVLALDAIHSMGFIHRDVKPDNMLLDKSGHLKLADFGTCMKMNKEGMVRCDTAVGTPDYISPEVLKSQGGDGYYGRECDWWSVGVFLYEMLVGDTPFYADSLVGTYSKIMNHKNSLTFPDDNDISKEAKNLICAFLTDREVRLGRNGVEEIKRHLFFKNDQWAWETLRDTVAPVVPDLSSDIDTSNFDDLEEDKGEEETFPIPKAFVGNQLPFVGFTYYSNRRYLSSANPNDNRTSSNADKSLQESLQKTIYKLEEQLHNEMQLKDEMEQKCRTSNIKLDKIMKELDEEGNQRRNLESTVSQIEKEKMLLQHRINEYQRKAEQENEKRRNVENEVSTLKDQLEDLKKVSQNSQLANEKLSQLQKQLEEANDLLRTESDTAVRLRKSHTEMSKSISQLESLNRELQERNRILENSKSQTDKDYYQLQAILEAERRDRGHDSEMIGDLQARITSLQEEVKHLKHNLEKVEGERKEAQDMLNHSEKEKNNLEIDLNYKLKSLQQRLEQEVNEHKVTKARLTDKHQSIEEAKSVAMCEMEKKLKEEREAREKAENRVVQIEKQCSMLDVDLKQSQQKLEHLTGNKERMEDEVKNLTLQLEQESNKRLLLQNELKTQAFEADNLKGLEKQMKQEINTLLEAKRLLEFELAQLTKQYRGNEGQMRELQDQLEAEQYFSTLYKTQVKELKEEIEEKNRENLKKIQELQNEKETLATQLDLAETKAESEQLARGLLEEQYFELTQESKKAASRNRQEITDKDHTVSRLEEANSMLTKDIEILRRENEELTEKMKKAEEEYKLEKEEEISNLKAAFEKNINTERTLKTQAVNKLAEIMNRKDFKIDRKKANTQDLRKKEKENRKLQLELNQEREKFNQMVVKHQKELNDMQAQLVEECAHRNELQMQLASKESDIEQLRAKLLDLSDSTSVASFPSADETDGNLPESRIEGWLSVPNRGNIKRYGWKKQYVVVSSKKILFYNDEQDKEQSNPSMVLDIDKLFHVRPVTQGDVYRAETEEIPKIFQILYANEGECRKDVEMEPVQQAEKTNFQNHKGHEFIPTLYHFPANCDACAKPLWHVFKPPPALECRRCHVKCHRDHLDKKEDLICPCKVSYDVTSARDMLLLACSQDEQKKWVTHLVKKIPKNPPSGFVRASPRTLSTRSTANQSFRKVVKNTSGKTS

Row | SMILES | inhibition [1] [%] | inhibition [2] [%] | inhibition [3] [%] | inhibition [4] [%] | inhibition [5] [%] | inhibition [6] [%] | inhibition [7] [%] | inhibition [8] [%] | inhibition [9] [%] | inhibition [10] [%]
1 | Fc1ccc(-c2ncn(C3CCNCC3)c2-c2ccnc(Oc3ccccc3)n2)cc1 | 4.29 | -1.84 | 2.37 | 0.84 | 0.86 | 0.69 | 0.2 | 1.64 | 1.63 | 0.65
2 | CCn1c(-c2nonc2N)nc2c(C#CC(C)(C)O)ncc(OC[C@@H]3CCCN3)c21 | 12.6 | 2.38 | 15.9 | 49.9 | 76.4 | 65.7 | 76.5 | 77 | 85.4 | 1.1
3 | NC(=O)c1sc(-n2cnc3cc(C(F)(F)F)ccc32)cc1OCc1ccccc1Br | 2.17 | 1.16 | 1.32 | 0.44 | -0.88 | 0.81 | 1.01 | 0.67 | 1.17 | 0.41
4 | COc1cc(C=NNc2ncnc3c2cnn3Cc2ccccc2)ccc1O | 1 | -4.03 | -1.04 | 0.15 | 3.36 | 0.26 | 4.01 | 0.31 | 5.24 | 1.47
5 | CCn1c(-c2nonc2N)nc2c(C#CC(C)(C)O)ncc(OCC3CCNCC3)c21 | 3.59 | 0.21 | 4.23 | 9.8 | 48.9 | 35.4 | 70.1 | 45.6 | 75.7 | 1.94
6 | Cc1cc(-c2ccco2)cc(C)c1/C=C/c1cncc(-c2nn[nH]n2)c1 | 2.37 | 2.09 | 1.22 | -0.2 | -0.46 | 0.23 | -1.21 | 0.69 | -0.08 | 0.84
7 | NS(=O)(=O)c1ccc(N/C=C2\C(=O)Nc3ccc4ncsc4c32)cc1 | 58.2 | 13.7 | 54.2 | 4.89 | 16.7 | 9.85 | 47.9 | 2.57 | 6.55 | 6.26
8 | CCn1c(-c2nonc2N)nc2c(C#CCN)ncc(OCCCN)c21 | 0.48 | -2.29 | -1.06 | 8.62 | 38 | 37.1 | 74.6 | 4.23 | 18.9 | 7.73
9 | COc1cccc(COc2cc(-n3cnc4ccccc43)sc2C(N)=O)c1 | 0.96 | 0.24 | 0.32 | 0.58 | -0.92 | 1.93 | -0.04 | 1.72 | 1.42 | -0.06
10 | Nc1nonc1-c1nc2cnccc2n1C1CCCCC1 | 4.59 | -1.73 | 2.27 | 14.4 | 61.2 | 41.1 | 80.9 | 3.71 | 21.7 | 31
11 | CCn1c(-c2nonc2N)nc2c(C#CC(C)(C)O)nc(O[C@@H](CN)c3ccccc3)cc21 | 66.3 | 10.9 | 64.3 | 68.7 | 81.1 | 67.9 | 84.4 | 82.3 | 88.2 | 9.16
12 | COc1cc2c(cc1Nc1nc(Nc3ccsc3C(N)=O)c3cc[nH]c3n1)N(C(=O)CN(C)C)CCC2 | 39.7 | 9.23 | 51.1 | -0.55 | -0.01 | 0.12 | 1.58 | 2.02 | 1.29 | 5.03
13 | NS(=O)(=O)c1ccc(-c2ccc3c(NC(=O)C4CC4)n[nH]c3c2)cc1 | 0.5 | 1.37 | 0.5 | 0.62 | 1.57 | 1.04 | 3.29 | 1.26 | -1.16 | 1.11
14 | COc1cccc(-n2ncc3c(N/N=C/c4ccncc4)ncnc32)c1 | 9.06 | 5.79 | 9.03 | 3.25 | – | 1.96 | 6.05 | 1.85 | 2.86 | 2.51
